We go through 40 compounds from PubChem BioAssay (Tox21).

Records with an inconclusive call do not appear. A call without a number means that no potency is given here. Unmarked numbers belong to inactive results. Calls of active or inactive are those of the source. The call rests on the fitted dose curve; in most records, active means well fitted cell-killing curve with a large enough effect in the repeat runs; inconclusive means weak or mixed curves, or effect the other way; inactive means flat fitted curve, though single readings scatter.

The test can be described thus: qHTS assay to identify small molecule agonists of the constitutive androstane receptor (CAR) signaling pathway - cell viability counter screen (AID 1224836). Further: nearly all actives have a fitted effect of over 45% in size. To be noted: HepG2-CYP2B6-hCAR viability, CellTiter-Fluor, 23 h, PK11195 added to every well; series mostly up to 92.4 µM. From the text: U.S. Tox21 Program National Center for Advancing Translational Sciences [NCATS] NIH Chemical Genomics Center [NCGC] U.S. Environmental Protection Agency [EPA] National Institutes of Environmental Health Sciences [NIEHS] National Toxicology Program [NTP] U.S. Food and Drug Administration [FDA] Tox21 Assay Overview: The constitutive androstane receptor (CAR) is a nuclear receptor which regulates multiple drug metabolizing enzymes (DMEs) and transporters. Activating CAR will generally increase the transcription and subsequent translation of CYP2B6 and CYP3A4. These two DMEs represent about 50% of the drug metabolizing potential in the body. […] Recently, there have also been studies performed indicating CARs role in energy metabolism and cancer therapy. Therefore, inducing CARs activity could have a potential effect on diabetes and cancer. Identifying environmental toxins and compounds which modulate CAR, through the use of the Tox21 10K compound collection, will be an important step in determining the toxicity and potential therapeutic effects these factors will have on the human body. To differentiate true CAR agonists from cytotoxic substances, the assay is multiplexed with a cell viability assay.
Tox21 Assay Protocol Summary: A double-stable (hCAR and CYP2B6-2.2kb) transfected cell line, derived from human hepatoma (HepG2) cells, was utilized for the duration of the quantitative high-throughput screens. The HepG2-CYP2B6-hCAR cells were dispensed at 2500 cells/4 uL/well in 1536-well white solid bottom plates using a Multidrop Combi. After the assay plates were incubated at 37 C/5% CO2 for 4 hrs, 23 nL of compounds at 15 concentrations (from 5-48 columns) or positive control (from 1 to 4 columns) were transferred to the assay plates using a Pintool station. One uL of PK11195 (final concentration = 0.75 uM) was added, using a Flying Reagent Dispenser, inside each well. After a 23 hr incubation period at 37 C/5% CO2, 1 uL of CellTiter-Fluor reagent was added into each well of the assay plates using a Flying Reagent Dispenser. The fluorescence intensity in the plates was then measured using a ViewLux plate reader.
As for `CCOC(=O)c1ncn2c1CN(C)C(=O)c1c(I)cccc1-2`, the Potency result is “inactive”.
As to `Cc1ccc(-c2nc3ccc(C)cn3c2CC(=O)N(C)C)cc1`, the Potency result was “inactive”.
Same read-out and setting: as for `CN(C)CCc1c[nH]c2cccc(OP(=O)(O)O)c12`, the entry is “inactive”.
As for `C[C@@H](N)[C@@H](O)c1ccccc1`, the Potency result was “inactive”.
Still for that read-out and setting: as for `O=CCCl`, the entry is “inactive”; as for `C[N+]1(C)CCCCC1`, “inactive”; as for `COC(=O)c1ccccc1CS(=O)(=O)NC(=O)Nc1nc(OC)cc(OC)n1`, “inactive”.
Still for that read-out and setting: as for `CCOC(=O)CC(SP(=S)(OC)OC)C(=O)OCC` (stereo not given), the entry is “inactive”; as for `O=S1(=O)OCCO1`, “inactive”; as for `O=c1[nH]c2ccccc2o1`, “inactive”.
Same read-out and setting: as for `ClCC1CO1` (stereo not given), the entry is “inactive”.
As for `CCC1(c2cccc(O)c2)CCCCN(C)C1` (stereo not given), the Potency result was “inactive”.
Same read-out and setting: for `O=C(NC(=O)c1c(F)cccc1F)Nc1cc(Cl)c(F)c(Cl)c1F` the value was “inactive”; for `CN(C)CCN(C)C`, “inactive”; for `O=C(Cl)C(Cl)(Cl)Cl`, “inactive”.
Consider `CN=CNc1ccc(C)cc1C`, for which the Potency entry is “inactive”.
The same measure, in the same setting: as for `CC(C)[C@]12CC(=O)[C@H](C)[C@H]1C2`, the entry is “inactive”; as for `NC(=O)OCCCc1ccccc1`, “inactive”.
For `C=CCc1cc(OC)c2c(c1)OCO2`, the Potency entry was “inactive”.
Still for that read-out and setting: for `CC[C@H](N)c1ccccc1` the value was “inactive”; for `CC(C)(C)c1cc(O)ccc1O`, “inactive”; for `COc1cc(CC(C)N)cc(OC)c1OC` (stereo not given), “inactive”.
Same read-out and setting: as for `CCOC1Oc2ccc(OS(C)(=O)=O)cc2C1(C)C` (stereo not given), the entry is “inactive”; as for `CN(CCO)CCO`, “inactive”; as for `CC(O)CCl` (stereo not given), “inactive”.
On the same count and under the same terms, as for `CCCC[N+](=O)[O-]`, the entry is “inactive”; as for `O=P(O)(O)CN(CP(=O)(O)O)CP(=O)(O)O`, “inactive”; as for `C[C@H](N)C(=O)c1ccccc1`, “inactive”.
Turning to `C=CCCC#N`, the Potency entry was “inactive”.
Still for that read-out and setting: for `CCC(C(N)=O)N1CCCC1=O` (stereo not given) the value was “inactive”; for `C=C1C[C@@H]2[C@H](CC[C@]3(C)C(=O)CC[C@@H]23)[C@@]2(C)C=CC(=O)C=C12`, “inactive”.
`O=c1[nH]c2ccccc2n1C1CCNCC1`: the Potency result is “inactive”.
Still for that read-out and setting: as for `Cc1cccc2sc3nncn3c12`, the entry is “inactive”.
Turning to `CCCCCCC(=O)CCCCCC/C=C/C[C@@H](O)[C@H](O)[C@@](N)(CO)C(=O)O`, the viability change, negative = cytotoxic was 6.33% [at 19 µM].
In the case of `c1cncc([C@@H]2CCCCN2)c1`, the Potency entry was “inactive”.
On the same count and under the same terms, as for `O=c1[nH]oc2c1CCNC2`, the entry is “inactive”; as for `CCNP(=S)(OC)O/C(C)=C/C(=O)OC(C)C` (stereo not given), “inactive”.
Still for that read-out and setting: as for `CCNc1nc(NCC)nc(SC)n1`, the entry is “inactive”; as for `CCCN1CCC[C@@H]2Cc3[nH]ncc3C[C@H]21`, “inactive”; as for `O=C(NC(O)C(Cl)(Cl)Cl)NC(O)C(Cl)(Cl)Cl` (stereo not given), “inactive”.
